The source of these data is PubChem BioAssay.

The source made the active and inactive calls.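 How the source made its calls, unless noted: active means fluorescence slope higher than the sample average by over 3 SD (cut at about -0.22 in these data, passing the limit was not always enough); inactive means the rest.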

The nature of assay [1]: inhibitors of TNFa-induced NFkB p65 translocation, primary screen, imaging, HUVEC, MLSMR starter and 10KST1 sets (AID 438;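 active means inhibition above 20% together with a positive visual image hit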;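 further: compound added about 3h40 before a 20 min TNFalpha stimulation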;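 on inhibition: signal is the nuclear over cytoplasmic p65 intensity ratio per well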). The following applies: HUVEC TNFa-induced p65 nuclear translocation; cell count: measured here: nuclei count (cytotoxicity indicator), at 2.08 µM; inhibition: at 2 µM, stronger effect = higher value, 0% TNFa-plus-vehicle, 100% no-TNFa wells.
A short description of assay [2]: inhibitors of mutant huntingtin aggregation, primary screen, imaging, exon1htt(103Q)mCFP cells, high-content imaging (AID 483;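 active means visual image review flags a hit and inhibition of aggregation exceeds 20%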;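 further: compound exposure lasted 3 days before fixation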;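 on nuclei count: percent of the per-plate median nuclei count of sample wells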). The note with it: exon1htt(103Q)mCFP cell line, aggregate imaging, at 2 µM; inhibition of aggregation: stronger effect = higher value; nuclei count: measured here: cell count, toxicity.
The nature of assay [3]: inhibitors of E-selectin induction by TNFa, primary screen, imaging, HUVEC, immunofluorescence, MLSMR starter and 10KST1 sets (AID 487;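 active means visually confirmed hit in the image check and inhibition above 20%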;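 on inhibition: signal is fraction of cell area covered by stained E-selectin grains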;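 on nuclei count: 100% = median nuclei count of all wells on the same plate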). The note with it: HUVEC TNFalpha-induced E-selectin immunofluorescence imaging, at 2 µM; inhibition: stronger effect = higher value; nuclei count: measured here: cell number, toxicity.
The target of assay [4] is Voltage-gated potassium channel subunit beta-2 (Rattus norvegicus) (UniProt P62483). As to the kind of experiment: KvBeta enzyme negative modulators, primary screen, biochemical, NADPH fluorescence (AID 622).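 Further: slope of raw intensity against log time taken from 70 to 1610 s.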 The note with it: recombinant KvBeta, 4-cyanobenzaldehyde reduction, at 10 µM, stronger effect = higher value.
Chain of Voltage-gated potassium channel subunit beta-2 (Rattus norvegicus) (P62483 whole entry, looked up): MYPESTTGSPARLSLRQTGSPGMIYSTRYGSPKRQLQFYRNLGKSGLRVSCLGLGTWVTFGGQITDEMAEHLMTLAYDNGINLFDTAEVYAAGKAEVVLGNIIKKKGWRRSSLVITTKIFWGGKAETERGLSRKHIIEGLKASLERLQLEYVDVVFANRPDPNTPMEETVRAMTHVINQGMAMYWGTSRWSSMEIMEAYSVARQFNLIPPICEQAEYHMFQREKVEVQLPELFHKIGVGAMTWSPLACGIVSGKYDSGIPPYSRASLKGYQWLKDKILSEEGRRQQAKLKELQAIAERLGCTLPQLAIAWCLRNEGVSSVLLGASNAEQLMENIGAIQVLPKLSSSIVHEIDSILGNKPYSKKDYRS
The target is the same in assay [5]. As to the kind of experiment: KvBeta positive modulators, primary screen, biochemical, NADPH fluorescence (AID 623;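 active means NADPH fluorescence slope more negative than the mean of all samples by about 3 SD, 99.7% confidence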;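 further: fluorescence intensity change per second fitted from 20 to 320 s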). The note with it: Recombinant KvBeta, NADPH fluorescence decrease slope, 10 min; at 10 µM; stronger effect = lower value.
The target of assay [6] is Alpha-2C adrenergic receptor (Homo sapiens) (UniProt P18825). Put plainly: modulators of alpha2C/GIRK thallium flux, primary screen, cell-based, HEK293 alpha2C/GIRK1/2 (AID 624;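 active means fluorescence slope after compound addition differing from the mean of all screened samples at 99.7% confidence, in either direction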;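 further: slope of fluorescence ratio to pre-addition baseline per second over 15 to 24 s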). The following applies: thallium flux BTC fluorescence, at 10 µM, actives lie on both sides.
Chain of Alpha-2C adrenergic receptor (Homo sapiens) (P18825 whole entry, looked up): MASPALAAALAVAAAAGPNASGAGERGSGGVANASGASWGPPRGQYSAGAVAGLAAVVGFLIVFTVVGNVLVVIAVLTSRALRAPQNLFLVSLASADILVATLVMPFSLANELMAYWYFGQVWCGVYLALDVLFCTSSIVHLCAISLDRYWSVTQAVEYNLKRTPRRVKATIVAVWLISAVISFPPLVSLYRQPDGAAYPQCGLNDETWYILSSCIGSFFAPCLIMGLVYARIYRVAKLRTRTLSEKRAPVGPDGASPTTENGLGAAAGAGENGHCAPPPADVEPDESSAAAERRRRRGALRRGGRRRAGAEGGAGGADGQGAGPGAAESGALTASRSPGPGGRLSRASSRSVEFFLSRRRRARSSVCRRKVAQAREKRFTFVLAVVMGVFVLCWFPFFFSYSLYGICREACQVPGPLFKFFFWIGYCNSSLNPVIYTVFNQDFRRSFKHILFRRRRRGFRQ
Assay [7] in a line: inhibitors of Sendai virus-induced IRF3 signaling, primary screen, TLR/RLR signaling modifier project, cell-based, Sendai virus stimulus, luciferase, 10K MLSCN set (AID 602276;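 active means inhibition at or above 50% at 10 µM; inactive means inhibition below 50%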;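 further: firefly luciferase from ISG56 promoter only with Renilla not read in this screen; 0% = Sendai virus plus DMSO and 100% = medium plus DMSO without virus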). The following applies: HEK293 RL24 IRF3 luciferase reporter, at 10 µM, stronger effect = higher value. Background: A reporter such as luciferase makes a cellular process visible.
Assay [8] can be described thus: inhibitors of poly I:C-induced TLR3 signaling, primary screen, cell-based, poly I:C stimulus, luciferase, 10K MLSCN set (AID 602277;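 active means inhibition of the reporter signal at or above 50%; inactive means inhibition below 50%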). The note with it: HEK293-TLR3 RL24 IRF3 luciferase reporter, at 10 µM, stronger effect = higher value.

As a reminder, the inhibition is the change of the read-out against control, counted positive when it falls. Turning to `CCN(CC)S(=O)(=O)c1ccc(NC(=O)Cn2cnc3ccccc3c2=O)cc1`, the cell count in assay [1] stood at 321. The inhibition in assay [1] is -1.8% (inactive); in assay [3], -112% (inactive); in assay [7], 12.3% (inactive); in assay [8] it was 16% (inactive). Moreover, the inhibition of aggregation in assay [2] is 15.7% (inactive). Moreover, the nuclei count in assay [2] amounted to 96%; in assay [3], 108%. In assay [4], the fluorescence slope was -0.483 (inactive). For the same compound, in assay [5], the NADPH fluorescence slope is -0.000135 (inactive). In addition, the slope in assay [6] is 0.0039 (inactive).

For the compound `O=C1N=C(N2CCOCC2)CS1`, the cell count in assay [1] was 309. For the same compound, the inhibition in assay [1] is 3.4% (inactive); in assay [3] it was 36% (inactive); in assay [7], 6.09% (inactive); in assay [8], 10.7% (inactive). Also, in assay [2], the inhibition of aggregation is -6.9% (inactive). Also, the nuclei count was 90.7% in assay [2] and 95.1% in assay [3]. Further, in assay [4], the fluorescence slope is -0.519 (inactive). For the same compound, the NADPH fluorescence slope in assay [5] is -1.2e-05 (inactive). Further, the slope in assay [6] is 0.00426 (inactive).

On to `CC1CCN(c2oc(-c3ccccc3F)nc2C#N)CC1`, for which the cell count in assay [1] amounted to 578. The inhibition in assay [1] was 5% (inactive); in assay [3], -32.2% (inactive); in assay [7], -30.7% (inactive); in assay [8], -73.4% (inactive). Also, in assay [2], the inhibition of aggregation is -3.3% (inactive). Further, the nuclei count in assay [2] came out at 122%; in assay [3], 114%. The fluorescence slope in assay [4] was -0.411 (inactive). Also, in assay [5], the NADPH fluorescence slope is 7.4e-06 (inactive). Besides, the slope in assay [6] was 0.00601 (inactive).

On to `CCc1nc(NCCCN2CCOCC2)c2oc3ccccc3c2n1`, for which the cell count in assay [1] is 573. Also, the inhibition in assay [1] is -4.4% (inactive); in assay [3] it was -55.2% (inactive); in assay [7], 17.6% (inactive); in assay [8], 25.2% (inactive). For the same compound, in assay [2], the inhibition of aggregation is -12.6% (inactive). Further, the nuclei count in assay [2] is 106%; in assay [3] it was 103%. Also, the fluorescence slope in assay [4] is -0.465 (inactive). Moreover, the NADPH fluorescence slope in assay [5] is -3.3e-05 (inactive). Besides, in assay [6], the slope is 0.00535 (inactive).

Take `COc1cccc(CNC(=O)Cn2c(=O)oc3ccccc32)c1OC`: the cell count in assay [1] amounted to 603. Further, the inhibition in assay [1] is -4% (inactive); in assay [3], -16.3% (inactive); in assay [7], 11.8% (inactive); in assay [8], 31% (inactive). In addition, the inhibition of aggregation in assay [2] was 2.6% (inactive). In addition, the nuclei count in assay [2] worked out at 59.7%; in assay [3], 88.3%. Also, the fluorescence slope in assay [4] was -0.53 (inactive). Also, the NADPH fluorescence slope in assay [5] was -3.1e-05 (inactive). In addition, in assay [6], the slope is 0.00743 (inactive).

With `COc1ccc(-c2nnc(SCC(=O)Nc3sc4c(c3C#N)CCC4)n2CC2CCCO2)cc1` (centres undefined), the cell count in assay [1] came to 846. The inhibition in assay [1] is 4.6% (inactive); in assay [3], -171% (inactive); in assay [7], 7.87% (inactive); in assay [8], 15.5% (inactive). Also, the inhibition of aggregation in assay [2] was 13.5% (inactive). Further, the nuclei count worked out at 103% in assay [2] and 131% in assay [3]. For the same compound, the fluorescence slope in assay [4] is -0.591 (inactive). The NADPH fluorescence slope in assay [5] is -5.3e-05 (inactive). For the same compound, in assay [6], the slope is 0.00872 (inactive).

As to `Cc1ccc(O)c(C(CC(=O)N2CCCC2)c2ccccc2)c1` (centres undefined), the cell count in assay [1] was found to be 478. Moreover, the inhibition in assay [1] is 1.6% (inactive); in assay [3], -33% (inactive); in assay [7] it was 3.98% (inactive); in assay [8], 16.5% (inactive). The inhibition of aggregation in assay [2] is 4.1% (inactive). Besides, the nuclei count amounted to 103% in assay [2] and 114% in assay [3]. Further, the fluorescence slope in assay [4] is -0.35 (inactive). Also, in assay [5], the NADPH fluorescence slope is -4.7e-05 (inactive). Further, the slope in assay [6] is 0.00552 (inactive).

For the compound `CCCCNC(=O)c1nnn(-c2ccccc2)c1N`, the cell count in assay [1] came to 311. Also, the inhibition in assay [1] was 3.9% (inactive); in assay [3], -11.4% (inactive); in assay [7] it was -55.7% (inactive); in assay [8], -166% (inactive). Further, the inhibition of aggregation in assay [2] is 8% (inactive). The nuclei count in assay [2] was determined as 110%; in assay [3], 120%. Moreover, the fluorescence slope in assay [4] is -0.568 (inactive). In assay [5], the NADPH fluorescence slope is 2.4e-05 (inactive). In assay [6], the slope is 0.00585 (inactive).

Regarding `COc1ccc(N2C(=O)C(Cl)=C(N3CCCC3)C2=O)cc1`, the cell count in assay [1] was determined as 446. Moreover, the inhibition was 10.1% (inactive) in assay [1], 25.6% (inactive) in assay [3], -5.83% (inactive) in assay [7] and -8.61% (inactive) in assay [8]. Besides, in assay [2], the inhibition of aggregation was -0.8% (inactive). For the same compound, the nuclei count in assay [2] came to 101%; in assay [3], 100%. Further, the fluorescence slope in assay [4] is -0.29 (inactive). Besides, in assay [5], the NADPH fluorescence slope is -4.2e-05 (inactive). Also, the slope in assay [6] was 0.00536 (inactive).

As to `O=C(CCCc1cccs1)Nc1nc2c(s1)CCCC2`, in assay [1], the cell count came out at 613. Further, the inhibition was 9.3% (inactive) in assay [1], -164% (inactive) in assay [3], -29.3% (inactive) in assay [7] and -48.8% (inactive) in assay [8]. Besides, the inhibition of aggregation in assay [2] was -20.4% (inactive). The nuclei count came to 102% in assay [2] and 150% in assay [3]. Also, in assay [4], the fluorescence slope was -0.461 (inactive). Moreover, in assay [5], the NADPH fluorescence slope is -2.9e-05 (inactive). Further, the slope in assay [6] is 0.00629 (inactive).

In the case of `C=CCn1c(SCC(=O)Nc2ccccc2OC)nnc1-c1ccco1`, in assay [1], the cell count worked out at 736. Besides, the inhibition in assay [1] is 11% (inactive); in assay [3], 0.9% (inactive); in assay [7], 20.4% (inactive); in assay [8], 22.4% (inactive). Further, in assay [2], the inhibition of aggregation was 1.8% (inactive). Also, the nuclei count in assay [2] is 105%; in assay [3], 120%. For the same compound, the fluorescence slope in assay [4] was -0.494 (inactive). Further, the NADPH fluorescence slope in assay [5] was -5.8e-05 (inactive). Moreover, the slope in assay [6] was 0.00624 (inactive).

As to `C=CCOC(=O)COc1ccc2c(C)c(C)c(=O)oc2c1C`, the cell count in assay [1] came to 373. Further, the inhibition in assay [1] is -3.6% (inactive); in assay [3] it was -22.7% (inactive); in assay [7], -3.09% (inactive); in assay [8], 3.78% (inactive). Moreover, the inhibition of aggregation in assay [2] is -9.6% (inactive). Besides, the nuclei count turned out to be 102% in assay [2] and 105% in assay [3]. Also, the fluorescence slope in assay [4] was -0.608 (inactive). Moreover, the NADPH fluorescence slope in assay [5] is -5.7e-06 (inactive). Further, the slope in assay [6] is 0.00552 (inactive).

`COC(=O)c1ccccc1NC(=O)C1CC=CCC1C(=O)O` (centres undefined): in assay [1], the cell count was 373. In addition, the inhibition in assay [1] is 4.2% (inactive); in assay [3], 0.7% (inactive); in assay [7] it was 16.2% (inactive); in assay [8] it was 22.4% (inactive). Besides, in assay [2], the inhibition of aggregation is -0.6% (inactive). In addition, the values for the nuclei count in assay [2] and in assay [3] were 96.6% and 98.1%, respectively. The fluorescence slope in assay [4] was -0.479 (inactive). Besides, the NADPH fluorescence slope in assay [5] is -3.3e-05 (inactive). The slope in assay [6] was 0.00613 (inactive).

With `CCCSc1nnc(N2C(=O)CC(c3ccsc3)C3=C2CCCC3=O)s1` (centres undefined), the cell count in assay [1] stood at 640. The inhibition in assay [1] is -5.3% (inactive); in assay [3], -39.5% (inactive); in assay [7], 5.11% (inactive); in assay [8], 26.4% (inactive). In addition, the inhibition of aggregation in assay [2] was 24.3% (inactive). The nuclei count was 90.4% in assay [2] and 102% in assay [3]. Moreover, the fluorescence slope in assay [4] was -0.558 (inactive). Besides, the NADPH fluorescence slope in assay [5] was -3.6e-05 (inactive). Moreover, the slope in assay [6] was 0.00697 (inactive).
